Shown are actives, neighbours in structure and some others; about 6.1% of the full set was active somewhere.
ERG-DNA inh: qHTS for Small Molecule Inhibitors of the ERG Ets/DNA interaction | AID 624246, 2012 | fluorescence polarization, His-ERG Ets domain / labelled DNA | Potency, µM (highest dose often 76.9 µM), inactives show at the highest dose FP activity, negative = inhibition, most hits filed as inhibitors | Transcriptional regulator ERG (Homo sapiens), P11308 | 370,000 compounds, 0.028% hits; active = well fitted inhibition curve with a large enough effect in the polarisation, with a control signal flat; inconclusive = small, poorly fitted or top-dose-only effect, or effect the other way, or a change in a side signal; inactive = no such curve, though single readings can be large or run the other way; the % refers to the polarisation;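 also: polarization taken with two DNA probes labelled with fluorescein and Texas red; potency is read from the fitted curve at half-maximal effect; % of control where 0% means no effect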
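His-tagged ERG Ets domain (1 uM in the protein solution; 300mM KCl, 50mM Tris-HCl, 1mM EDTA, 1mM DTT, pH 7.5) received compound, then a probe mix of 5 nM fluorescein-DNA and 100nM Texas-615-DNA. Fluorescence polarization was read for both dyes.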
D3 ag: qHTS of D3 Dopamine Receptor Agonist: qHTS; D(3) dopamine receptor (Homo sapiens), P35462; max activation, %; D3R DiscoveRx beta-arrestin cells, luminescence, 90 min; 410,000 compounds, 0.58% hits; in the data active = max activation above about 30%; also: 0% is about no effect
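Agonist-mode cell screen: cells plated at 1500/well and incubated overnight at 37 °C, then exposed to library compounds for 90 min at 37 °C. Detection reagent was added for 30–60 min at room temperature, and luminescence was read.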
D3 antag: qHTS of D3 Dopamine Receptor Antagonist: qHTS. D3R cells, DiscoveRx beta-arrestin luminescence, antagonist mode; active compounds read low. 360,000 compounds, 2.5% hits. D(3) dopamine receptor (Homo sapiens), P35462. max response, negative = inhibition, %; in the data active = max response below about -50%; inconclusive = no clear call, values can overlap the other calls; also: % is scaled to controls: 0 for no effect and ±100 for the full control effect
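Cells plated overnight at 1500 cells/well, then exposed to library compounds with dopamine controls for 90 minutes at 37 degrees C. DiscoveRx reagent added for 30–60 minutes at room temperature; luminescence read, quantitative HTS format.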
D1 antag: Antagonist of Human D 1 Dopamine Receptor: qHTS. 360,000 compounds, 3.2% hits. activity change, negative = inhibition, % at 10 µM. HEK293 TREx D1 cells, calcium flux, dopamine EC80; active compounds read low. D(1A) dopamine receptor (Homo sapiens), P21728; in the data active = activity change below about -30%; also: % is scaled to controls: 0 for no effect and ±100 for the full control effect
Target sequence (P21728 whole entry, looked up): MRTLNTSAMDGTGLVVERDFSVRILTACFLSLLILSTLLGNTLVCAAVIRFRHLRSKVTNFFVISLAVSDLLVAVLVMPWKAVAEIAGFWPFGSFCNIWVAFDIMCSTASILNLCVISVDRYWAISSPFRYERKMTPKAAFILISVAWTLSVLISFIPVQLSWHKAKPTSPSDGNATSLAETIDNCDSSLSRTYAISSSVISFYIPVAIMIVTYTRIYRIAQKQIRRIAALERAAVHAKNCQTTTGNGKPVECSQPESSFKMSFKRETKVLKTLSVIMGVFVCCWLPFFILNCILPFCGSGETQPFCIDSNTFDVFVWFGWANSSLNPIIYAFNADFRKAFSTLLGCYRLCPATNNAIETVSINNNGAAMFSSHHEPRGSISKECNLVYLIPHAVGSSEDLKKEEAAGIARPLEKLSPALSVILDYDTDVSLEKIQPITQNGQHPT
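Kinetic fluorescence of a calcium dye serves as the read-out. D1-expressing Hek293 Trex cells, induced overnight at 30 C, are exposed to compound for 180 s before an EC80 dopamine addition, then read 180 s further.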
D1 ag: Allosteric Agonists of the Human D1 Dopamine Receptor: qHTS; HEK293 T-REx D1 cells, calcium flux, agonist mode; activation, % at 2 µM; 360,000 compounds, 1% hits; AID 504660, 2011; in the data active = activation above about 30%; also: 0% is about no effect
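Agonism was scored from calcium flux recorded over 180 s (1 read/s) after pintool compound addition, following a 10-cycle baseline. Cells were inducible force-coupled HEK293 TREx D1, plated overnight at 30 C and loaded with no-wash calcium dye.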
D1 potentiator: Potentiators of Human D1 Dopamine Receptor: qHTS | D(1A) dopamine receptor (Homo sapiens), P21728 | HEK293 TREx D1 cells, calcium flux, dopamine EC20 potentiation | potentiation, % at 10 µM | 360,000 compounds, 0.036% hits | AID 504651, 2011; in the data active = potentiation above about 30%; also: 0% is about no effect
Starred values were filed as active, the others as inactive; ? = inconclusive; . = no result shown.

SMILES	ERG-DNA inh	D3 ag	D3 antag	D1 antag	D1 ag	D1 potentiator
CCN(Cc1ccccc1)c1ccc(/C=C(\C#N)c2ccccn2)cc1	4%	-23	-16	12	31*	10
CCCCOC(=O)CSC1=C(C#N)C(c2ccccc2OC)C(C#N)C(=O)N1 (stereo not given)	10%	-6	-30	-17	-2	0
COc1ccc(C(=O)NCc2ccccc2)cc1Br	-8%	3	12	9	-1	-10
O=c1oc2cc(O)ccc2cc1-c1nc(-c2ccc(Cl)c(Cl)c2)cs1	-5%	6	.	7	46*	3
Cc1cc(N2CCN(C)CC2)nc2ccc(NC(=O)Nc3ccc(Cl)cc3)cc12	-2%	-5	.	-15	18	-5
COc1ccc(NC2CCCN(C(=O)CCc3cccc(F)c3)C2)cc1 (stereo not given)	11%	0	-18	-1	0	-4
Cc1c(C(=O)Nc2ccccc2F)cnn1-c1ccccc1	-7%	2	-8	-1	8	-1
CC(=O)C1=C(C)N(Cc2ccccc2)C(=O)N[C@H]1c1cccs1	0%	0	24	11	2	-2
O=C(NC(=S)NNC(=O)[C@H]1C[C@@H]1c1ccccc1)c1ccc(F)cc1	2%	4	59	-22	91*	-2
CC1Oc2ccccc2N(CC(=O)c2ccc(F)cc2)C1=O (stereo not given)	-8%	-4	2	7	0	-4
CC1(C)CC(=O)N(CC(=O)NC2CCCC2)c2ccccc2S1(=O)=O	8%	0	-14	-10	1	.
C[C@H](NC(=O)c1[nH]cnc1C(=O)Nc1ccc(CNC(=O)OC(C)(C)C)cc1)C(=O)OCc1ccccc1	-9%	80*	42	6	4	4
Cc1ccccc1C(=O)N1CCN(S(=O)(=O)c2cccs2)CC1	2%	6	13	10	3	-3
CC(C)(C)NC(=O)C1CCC(C)(C(=O)O)C1(C)C (stereo not given)	-8%	33*	15	2	4	3
O=C(COc1ccccc1)Nc1cccc(-c2ccc(N3CCOCC3)nn2)c1	-10%	2	21	-73*	1	2
Cc1nc2c(C)cccn2c1/C(O)=C1\C(=O)C(=O)N(CCN(C)C)C1c1ccco1 (stereo not given)	-6%	-4	1	5	3	1
COc1ccc(CNS(=O)(=O)c2ccc(F)c(C(=O)Nc3ccccc3OC)c2)cc1	-7%	-1	3	-37*	3	-7
CCOc1cccc2c1OC1(C)CC2NC(=O)N1c1cccc(C(=O)NCc2ccccn2)c1 (stereo not given)	-6%	-9	13	36	3	0
Cc1ccc(-c2nn(-c3ccc(F)cc3)cc2C(=O)NCC2CCCO2)cc1 (stereo not given)	-3%	-7	19	-5	1	0
COc1ccccc1OCCNC(=O)C(CCSC)NC(=O)c1ccccc1Cl (stereo not given)	4%	-21	0	-21	3	0
CCCCN1C(=O)/C(=C/C=C2\SCCN2C)SC1=S	-15%	-4	-17	-39*	94*	-1
CCCc1cc(C(=O)NCc2ccco2)no1	-4%	3	3	-35*	0	-9
COc1cccc(-n2nc3c(=O)n(Cc4ccccc4Cl)nc(C)c3c2C)c1	7%	0	-3	7	1	0
Cc1cccc(C(=O)NCC(c2ccc3c(c2)OCO3)N2CCN(c3ccccc3F)CC2)c1 (stereo not given)	0%	-22	.	3	2	0
O=S(=O)(O)C1CCNCC1	.	.	.	-49*	3	-2
SMILES	ERG-DNA inh	D3 ag	D3 antag	D1 antag	D1 ag	D1 potentiator
CC(=O)N1CCC(N(CCN2CCOCC2)C(=S)Nc2ccc(C)cc2C)CC1	-7%	-2	8	-31*	3	-5
CC(Oc1ccccc1)C(=O)NNC(=O)c1ccccn1 (stereo not given)	.	-1	3	9	2	2
COc1ccc(NC(=O)/C=C/C(=O)O)c(OC)c1	1%	-6	-20	2	2	0
COC(=O)Nc1ncc(CN2CCc3ccccc3C2)s1	.	-33	-74*	3	-2	1
COc1ccc([N+](=O)[O-])cc1NCc1cccnc1	-8%	-2	2	-28	22	-6
Nc1c(Br)cc(Br)c2c1C(=O)c1c(cccc1S(=O)(=O)O)C2=O	17%	-17	-55*	.	.	.
O=C(/C=C/c1ccc(Cl)cc1)N1CCN(c2ncccn2)CC1	.	.	.	-10	1	-1
Cc1ccc(S(=O)(=O)N2CCCCC2)cc1NC(=O)CNCc1ccco1	-14%	38*	1	-4	6	-4
CCOc1ccc2c(c1)NC(c1cccs1)=NC(c1ccc(F)cc1)=N2	5%	-1	.	11	2	-1
COC(C[C@H]1O[C@@H]1C(=O)COCc1ccccc1)OC	-1%	32*	-5	.	.	.
CNC(=O)CCCN1C(=O)c2cccnc2Sc2ccccc21	0%	3	.	-17	2	-6
Cc1sc(NC(=O)CCl)c(C(=O)c2ccccc2)c1C	9%	-4	-66*	1	1	-3
COc1ccc(S(=O)(=O)NC2CC(=O)N(c3ccc(C)c(C)c3)C2)cc1C (stereo not given)	0%	-8	-7	15	15	-1
O=C1CN(c2ccc(Cl)cc2)C(=O)CN1NC(=S)Nc1ccc(Cl)cc1	4%	1	26	7	0	-3
COc1ccc(OC)c(CNC(=O)c2c(C)oc3ncn(C)c(=O)c23)c1	-2%	-3	.	5	0	3
O=C(CN(Cc1ccccc1)S(=O)(=O)c1cccc(C(F)(F)F)c1)NC1CCCCC1	2%	-9	0	-31*	5	1
